Sampled rows, rich in hits. Any-hit rate of the full collection: about 1.1%.
RE007 growth inh: less growth of the S. pombe RE007 Vpr strain. Potency, µM (top dose mostly 92.2 µM), for inactives: at the highest dose activity change, negative = less growth, hits mostly inhibitors. hit rate 0.21% among 360,000. S. pombe RE007 Vpr strain, BacTiter-Glo ATP luminescence, 24 h. AID 651644; active means well fitted falling curve with a large enough effect; inconclusive means small, poorly fitted or top-dose-only effect; inactive means no such curve, though single readings can be large or run the other way; further: on the % scale 0 is the no-effect control and ±100 the full control effect; nearly all actives have a fitted effect of over 50% in size
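Fission yeast RE007 carrying one integrated HIV-1 vpr copy, seeded at OD 0.01 in PMG+AL medium with 23 nL pinned compound. Grown 24 h at 30 degrees; viability read by BacTiter-Glo luminescence after 5 min.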
TbPYK inhibitor: T. brucei pyruvate kinase inhibition. Q57TT1. TbPYK enzyme, Kinase-Glo Plus ATP luminescence, 45 min. Potency, µM (titrated, usually from 76.8 µM), without a hit: at the top dose activity, negative = inhibition, most hits filed as inhibitors. hit rate 0.12% among 410,000. AID 624173; further: on the % scale 0 is the no-effect control and ±100 the full control effect; nearly all actives have a fitted effect of over 50% in size
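Quantitative HTS: titrated library compounds versus trypanosomal pyruvate kinase in TEA buffer (pH 7.2) containing KCl, MgCl2, BSA and Tween-20. Reactions were initiated with ADP, 130 uM final. Kinase-Glo Plus luminescence was read after 45 min at RT.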
SARS PLP yeast: SARS-CoV PLP inhibition in yeast. S. cerevisiae expressing SARS-CoV PLpro, growth rescue. Potency, µM (titrated, usually from 32.9 µM), without a hit: top-dose activity, positive = growth rescue, most hits filed as activators. hit rate 0.19% among 330,000; calls by dose curve; further: 0% is about no effect; nearly all actives have a fitted effect of over 55% in size
Giardia FBPA inh: Giardia lamblia aldolase inhibition; A8B2U2; purified Giardia FBPA; Potency, µM (doses to about 59.6 µM), without a hit: at the highest dose activity, negative = inhibition, actives largely listed as inhibitors; hit rate 0.71% among 290,000; AID 2451; further: on the % scale 0 is the no-effect control and ±100 the full control effect; nearly all actives have a fitted effect of over 55% in size
Target sequence (A8B2U2 whole entry, looked up): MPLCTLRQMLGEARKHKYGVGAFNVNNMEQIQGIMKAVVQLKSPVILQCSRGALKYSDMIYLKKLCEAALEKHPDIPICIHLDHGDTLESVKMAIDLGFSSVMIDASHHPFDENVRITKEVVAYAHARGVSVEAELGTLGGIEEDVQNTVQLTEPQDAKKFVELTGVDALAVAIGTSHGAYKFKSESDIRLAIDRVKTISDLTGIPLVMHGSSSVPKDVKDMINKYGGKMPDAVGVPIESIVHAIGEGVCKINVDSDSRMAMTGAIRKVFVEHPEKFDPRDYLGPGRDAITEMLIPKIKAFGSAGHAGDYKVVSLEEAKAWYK
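Giardia FBPA (40 nM reagent) was preincubated 10 min at RT with compound (up to 57.5 uM final), then substrate plus GAPDH/TPI/NAD/arsenate coupling system with diaphorase/resazurin was added; resorufin fluorescence (525/598 nm) was read after 20 min.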
LmPK inh: LmPK (Leishmania mexicana) enzyme inhibition | Q27686 | hit rate 0.37% among 290,000 | Potency, µM (top dose mostly 57.5 µM), inactives show top-dose activity change, negative = inhibition, hits mostly inhibitors | purified LmPK, Kinase-Glo ATP luminescence, 1 h; further: on the % scale 0 is the no-effect control and ±100 the full control effect
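Pyruvate kinase activity monitored as ATP production (luciferase luminescence). Conditions: 0.1 nM enzyme, 0.5 mM PEP, 0.1 mM ADP, 1 h, RT; normalized against uninhibited and no-enzyme wells.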
Numbers without * were called inactive; [ ] = another dose, or the depositor's remark. Unless noted, the call rests on the fitted dose curve; in most records, active means well fitted curve in the direction sought with a large enough effect; inconclusive means small, poorly fitted or top-dose-only effect, or another doubt; inactive means no such curve, though single readings can be large; an effect the other way counts as inactive or inconclusive. Potency means the concentration at half of the fitted maximal effect.

Results for CCC(C)(C)C1CCc2[nH]nc(C(=O)N/N=C(\C)c3ccco3)c2C1 (stereo unspecified) ?
RE007 growth inh: -8%; TbPYK inhibitor: 2%; SARS PLP yeast: -4%; Giardia FBPA inh: -3%; LmPK inh: 4%

What do the screens show for `COc1ccc(C(=O)Nc2cccc(C)c2)cc1`?
RE007 growth inh: -2%[3.69 µM]; SARS PLP yeast: -2%; Giardia FBPA inh: -19%; LmPK inh: 14µM*

Results for Cc1ccccc1C(=O)N1CC/C(=N/OS(=O)(=O)O)c2ccc(Cl)cc21 ?
TbPYK inhibitor: -8%

What do the screens show for `O=C(Cn1c(=O)nc(-c2ccccc2)c2ccccc21)Nc1cccc(C(F)(F)F)c1`?
TbPYK inhibitor: 4%

How did Cc1ccccc1-c1nccc(NCc2cccs2)n1 do in these assays?
Giardia FBPA inh: -9%

Results for COc1cc(Nc2c(C#N)cnc3cc(OCCCN4CCN(C)CC4)c(OC)cc23)c(Cl)cc1Cl ?
TbPYK inhibitor: 5%

Results for Oc1ccc2ccccc2c1N=Nc1ccccn1 ?
RE007 growth inh: 35µM*; TbPYK inhibitor: -4%; SARS PLP yeast: -22%; Giardia FBPA inh: -1%; LmPK inh: -14%

Results for O=C(c1ccccc1)c1ccc(N2CCN(C(=O)c3cccc(F)c3F)CC2)c(F)c1 ?
RE007 growth inh: -15%; TbPYK inhibitor: 4%; SARS PLP yeast: 6.3µM*; LmPK inh: -11%

What do the screens show for `Cc1cccc(-c2nn3c(=O)cc(CN4CCN(S(=O)(=O)c5ccc(Cl)cc5)CC4)nc3s2)c1`?
TbPYK inhibitor: -2%

Results for CC(=O)O[C@H]1C[C@@H]2CC[C@@H]3[C@H](CC[C@]4(C)[C@H](OC(C)=O)[C@@H](N5CC[N+](C)(C)CC5)C[C@@H]34)[C@@]2(C)C[C@@H]1N1CC[N+](C)(C)CC1 ?
TbPYK inhibitor: -8%

Results for O=[N+]([O-])c1cccc(/C=N/Nc2ccccn2)c1 ?
RE007 growth inh: 4%; TbPYK inhibitor: -8%; SARS PLP yeast: -1%; Giardia FBPA inh: -1%; LmPK inh: -2%

Results for CC1(C)OC2C(CO)OC(n3cnc4c(=S)nc(N)[nH]c43)C2O1 (stereo unspecified) ?
RE007 growth inh: 2%; TbPYK inhibitor: 33%

What do the screens show for `COc1cccc(NC(=O)c2ccc(CNS(=O)(=O)c3ccc4c(c3)C(C)(C)C(=O)N4C)cc2)c1`?
TbPYK inhibitor: 3%

Results for NC(=S)Nc1cc(Cl)cc(Cl)c1 ?
RE007 growth inh: -13%; TbPYK inhibitor: -9%; SARS PLP yeast: 1%; Giardia FBPA inh: -7%; LmPK inh: -4%

Results for COc1ccc(NC(=O)Nc2ccccc2SC)cc1 ?
RE007 growth inh: -15%; TbPYK inhibitor: -19%; SARS PLP yeast: -2%; Giardia FBPA inh: -12%; LmPK inh: 10µM*

What do the screens show for `COc1cc(/C=N/N2CCN(Cc3ccc(C)cc3)CC2)cc(OC)c1O`?
RE007 growth inh: 14%; TbPYK inhibitor: 14µM*; SARS PLP yeast: 7%; Giardia FBPA inh: 0%; LmPK inh: -3%

How did Cc1c(C(=O)O)c(O)cc2c1C(=O)c1c(O)c([C@H]3O[C@H](CO)[C@@H](O)[C@H](O)[C@H]3O)c(O)c(O)c1C2=O do in these assays?
TbPYK inhibitor: -28%; Giardia FBPA inh: 18µM*

Results for CC(C)c1ccc(NCCC(=O)c2cccs2)cc1 ?
RE007 growth inh: 32µM*; TbPYK inhibitor: 0%; SARS PLP yeast: 8%; Giardia FBPA inh: -5%; LmPK inh: -2%

Results for O=c1oc2ccccc2cc1-c1nc2c(s1)CCc1ccccc1-2 ?
RE007 growth inh: -19%; TbPYK inhibitor: -16%; SARS PLP yeast: 1%; Giardia FBPA inh: 7.9µM*; LmPK inh: 8%

What do the screens show for `Cc1ccc2c(=O)c(C(=O)c3cccc(Cl)c3)cn(CC(=O)NC3CCCCC3)c2n1`?
TbPYK inhibitor: -3%

How did COCCn1c(CNC(=O)c2cc(OC)c(OC)c(OC)c2)nc2cccnc21 do in these assays?
TbPYK inhibitor: -5%

Results for COc1ccc(Cl)cc1NC(=O)CCS(=O)(=O)c1cccc2nonc12 ?
TbPYK inhibitor: -10%

How did Cc1ccc(C)c(NNC(N)=S)c1 do in these assays?
RE007 growth inh: inconclusive; TbPYK inhibitor: -4%; SARS PLP yeast: -2%; Giardia FBPA inh: inconclusive; LmPK inh: 5%

What do the screens show for `O=C(c1ccccc1Cl)N(C(=O)c1ccccc1Cl)c1nccc(-c2cccs2)n1`?
RE007 growth inh: 0%; TbPYK inhibitor: 4%; SARS PLP yeast: 15%; Giardia FBPA inh: 7.9µM*; LmPK inh: 0%

Results for C[C@@H]1O[C@@]2(CS1)CN1CCC2CC1 ?
TbPYK inhibitor: -7%

How did COc1c(Cl)cccc1-c1cn2ccccc2n1 do in these assays?
RE007 growth inh: inconclusive; TbPYK inhibitor: -11%; SARS PLP yeast: -13%; Giardia FBPA inh: -20%; LmPK inh: 7.1µM*

Results for CCOCCCNC(=O)/C(C#N)=C/c1ccc([N+](=O)[O-])o1 ?
RE007 growth inh: 45µM*; TbPYK inhibitor: 0%; SARS PLP yeast: -4%; Giardia FBPA inh: inconclusive; LmPK inh: 6%

How did COc1cc(C(=O)NC(=S)Nc2ccc([N+](=O)[O-])cc2C)cc(OC)c1OC do in these assays?
TbPYK inhibitor: -8%; SARS PLP yeast: -22%; Giardia FBPA inh: inconclusive; LmPK inh: 2%

Results for Cc1ccc(C)c(NC(=O)CN2C(=O)CCc3cc(S(=O)(=O)N4CCCCC4)ccc32)c1 ?
TbPYK inhibitor: -8%

Results for Cc1ccc(NC(=O)c2cc(N3C(=O)C=CC3=O)ccc2Cl)cc1C ?
RE007 growth inh: 10µM*; TbPYK inhibitor: inconclusive; SARS PLP yeast: -99%; Giardia FBPA inh: -11%; LmPK inh: 28%

Results for CC1(C(=O)O)CCC2(C)CCC3(C)C(=CC(=O)[C@@H]4C5(C)CC[C@H](O[C@H]6O[C@H](C(=O)O)C(O)C(O)[C@H]6O[C@@H]6O[C@H](C(=O)O)C(O)C(O)C6O)C(C)(C)[C@@H]5CCC43C)[C@@H]2C1 (stereo partly specified) ?
TbPYK inhibitor: 9%

Results for O=C(c1ccccc1)c1cn(Cc2ccc(F)cc2)c2ccccc2c1=O ?
TbPYK inhibitor: 4%

Source: PubChem BioAssay (National Center for Advancing Translational Sciences (NCATS))
